Results: PubChem BioAssay (NCI)
The panel holds about 83,000 compounds, 20% with a hit somewhere; the sample as a whole holds those more often.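 Compound tested at a single concentration for 48 hours in 96-well plates; a percent growth value below 10 was scored as active.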 A number with no mark means an inactive call. Active and inactive are the calls of the source.

What follows are compounds tested on HL-60(TB) leukemia (assay: NCI-60 one-dose screen, 48 h (100 = growth as untreated, 0 = no growth, -100 = all killed)). Settings: 10 µM unless noted.

Row | SMILES | growth
1 | Cc1nc2sc(C(=O)Nc3ccccc3)c(N)c2cc1C(=O)c1ccc(C(F)(F)F)cc1 | 99.3%
2 | COCC[C@H]1CCC/C=C/[C@@H]2C[C@H](O)C[C@H]2[C@H](O)/C=C/C(=O)O1 | 3.25% (active)
3 | C[C@H](NC(=O)c1snnc1C1CC1)c1c(F)cccc1Cl | 146%
4 | O=C(N/N=C/c1ccccc1O)c1ccccc1Nc1ccnc(C(F)(F)F)c1 | 7.92% (active)
5 | O=C(Nc1ccc(Br)cc1)C1=NCCCCN1 | 98%
